Experimental data as given in PubChem BioAssay AID720690 (Broad Institute, 2013).
Entries with a potency or affinity are not part of this list. Calls of active or inactive are those of the source.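 The calls were made as follows: active = every repeat run showing a signal drop whose fitted half-maximal concentration is at most twice the top tested concentration; inconclusive = repeat runs disagree, or flat partial drop, or poor fit; inactive = the rest.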

assay: HEK293T cytotoxicity, dose response, cytotoxicity control for miR-122 modulator project, cell-based, activator set, cherry-pick (AID 720690); settings: HEK293T viability, CellTiter-Glo luminescence, 48 h; series mostly up to 26 µM

| SMILES | outcome |
| --- | --- |
| CCNC(=O)Nc1ccc2c(c1)C(=O)N(C)[C@H]1CC[C@@H](CC(=O)NCCOC)O[C@@H]1CO2 | inactive |
| C[C@@H]1CN([C@@H](C)CO)S(=O)(=O)c2ccc(C3=CCCCC3)cc2O[C@@H]1CN(C)C(=O)Nc1ccc2c(c1)OCO2 | inactive |
| COc1ccc(NC(=O)Cn2nnc(C(=O)NCc3ccccc3OC)c2N)cc1Cl | inactive |
| C[C@@H]1CN([C@@H](C)CO)S(=O)(=O)c2ccc(C3=CCCCC3)cc2O[C@@H]1CN(C)C(=O)Cc1ccncc1 | inactive |
| CCOC(=O)C1CN(S(=O)(=O)c2ccccc2)CCN1S(=O)(=O)c1ccccc1 (centres undefined) | inactive |
| COC(=O)C[C@H]1CC[C@H]2[C@H](COc3ccc(NS(=O)(=O)c4ccc(F)cc4)cc3C(=O)N2C)O1 | inactive |
| CCCCCn1c(=O)[nH]c2cc(C(=O)NCCN3C(C)CCCC3C)ccc2c1=O (centres undefined) | inactive |
| CCNC(=O)CCC(=O)Nc1cc(Cl)ccc1C | inactive |
| CC(C)C(=O)Nc1ccc2c(c1)C(=O)N(C)[C@@H]1CC[C@H](CC(=O)O)O[C@H]1CO2 | inactive |
| Cc1nnsc1Sc1cccc(C(F)(F)F)c1 | inactive |
| CCCCc1cc(=O)oc2cc(C)cc(OC(C)C(=O)O)c12 (centres undefined) | inactive |
| O=C(CN1CCOCC1)NC[C@@H]1N[C@@H](CO)[C@@H]1c1ccc(-c2ccccc2)cc1 | inactive |
| COc1ccc(-c2nc(NC(=O)CSc3nnc(C)s3)ns2)cc1 | inactive |
| COc1cccc(-c2ccc3c(c2)O[C@H](CN(C)C(=O)C2CCOCC2)[C@H](C)CN([C@H](C)CO)S3(=O)=O)c1 | inactive |
